This is part of a sample that, as a whole, favours compounds with a hit. Of some 83,000 tested, about 20% had one in any assay.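 The test compound was applied at a single concentration to cells in 96-well plates for 48 hours, and percent growth was recorded.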 Activity calls are given as the source filed them. How the source made its calls: active means growth percent below 10; inactive means the rest.
Assays:
Experiment in all cases: NCI-60 one-dose screen, 48 h (100 = growth as untreated, 0 = no growth, -100 = all killed)
Details in all cases: 10 µM unless noted
T-47D breast = system: T-47D breast
BT-549 breast = system: BT-549 breast
MDA-MB-435 melanoma = system: MDA-MB-435 melanoma
SW-620 colon = system: SW-620 colon
MCF7 breast = system: MCF7 breast
HCT-116 colon = system: HCT-116 colon
HCC-2998 colon = system: HCC-2998 colon
KM12 colon = system: KM12 colon

Measured: growth

Cc1ccc(-n2cc(/C=N/NC(=O)c3nc(N)n[nH]3)c(-c3ccc(S(C)(=O)=O)cc3)n2)cc1
inactive: T-47D breast 97.5% | BT-549 breast 101% | MDA-MB-435 melanoma 87.9% | SW-620 colon 93.3% | MCF7 breast 94.2% | HCT-116 colon 104% | HCC-2998 colon 115% | KM12 colon 105%

COc1c(N2CC3CCCNC3C2)c(F)cc2c(=O)c(C(=O)N/N=C/c3ccccc3)cn(C3CC3)c12 (stereo not given)
inactive: T-47D breast 101% | BT-549 breast 106% | MDA-MB-435 melanoma 101% | SW-620 colon 102% | MCF7 breast 84.1% | HCT-116 colon 81.1% | HCC-2998 colon 113% | KM12 colon 101%

N/C(=N\C(N)=N\c1nc2ccccc2s1)c1ccncc1Cl
inactive: T-47D breast 55.4% | BT-549 breast 43.8% | SW-620 colon 24.1% | MCF7 breast 75.6% | HCT-116 colon 23.3% | HCC-2998 colon 76.6% | KM12 colon 24.1%
active: MDA-MB-435 melanoma 6.13%

COc1cc2c(cc1OC)C(Sc1ccc(F)cc1)c1c(nc(N)c(C#N)c1N)O2 (stereo not given)
active: T-47D breast -28.1% | MDA-MB-435 melanoma -52.9% | SW-620 colon -16.7% | MCF7 breast -88.3% | HCT-116 colon -74.2% | HCC-2998 colon -86.1% | KM12 colon -62.9%
inactive: BT-549 breast 77.6%

O=S(=O)(Nc1ccc2c(c1)OCO2)c1ccc(-c2cnc(C3CC3)o2)cc1
active: MDA-MB-435 melanoma 0.417%
inactive: T-47D breast 31.7% | BT-549 breast 42.1% | SW-620 colon 21.2% | MCF7 breast 22.3% | HCT-116 colon 19.9% | HCC-2998 colon 73.5% | KM12 colon 23.1%

COc1ccc(/C=C/C(=O)c2cccc(NC(=O)CSc3nc4ccccc4c(=O)n3-c3ccccc3)c2)cc1OC
inactive: T-47D breast 88.2% | BT-549 breast 115% | MDA-MB-435 melanoma 101% | SW-620 colon 94.1% | MCF7 breast 69.2% | HCT-116 colon 86.2% | HCC-2998 colon 111% | KM12 colon 95.9%

O=C(NNc1nc2cc(F)ccc2n2cccc12)c1ccncn1
active: T-47D breast 4.38% | MCF7 breast 7.62%
inactive: BT-549 breast 21.9% | MDA-MB-435 melanoma 31.5% | SW-620 colon 22.7% | HCT-116 colon 18.3% | HCC-2998 colon 53.2% | KM12 colon 23.1%

O=C(CSc1nnc(-c2ccc(Cl)cc2)n1-c1ccccc1)Nc1ccc(Br)cc1
inactive: BT-549 breast 36.7% | MDA-MB-435 melanoma 27.2% | SW-620 colon 37.9% | MCF7 breast 38.6% | HCC-2998 colon 77.9% | KM12 colon 45.4%
active: T-47D breast 8.35% | HCT-116 colon -64.2%

COc1cc2nc(Cl)nc(Nc3cccc(C4=Nc5c(N)nc(N)nc5NC(c5ccccc5)C4)c3)c2cc1OC (stereo not given)
inactive: T-47D breast 67.5% | BT-549 breast 81.6% | MDA-MB-435 melanoma 101% | SW-620 colon 85.4% | MCF7 breast 70.5% | HCT-116 colon 74.6% | HCC-2998 colon 94.3% | KM12 colon 78.3%

CC1(C)CC[C@]2(C(=O)N3CCOCC3)CC[C@]3(C)C(=CC[C@@H]4[C@@]5(C)C/C(=C/c6ccccn6)C(=O)C(C)(C)[C@@H]5CC[C@]43C)[C@@H]2C1
inactive: T-47D breast 53.4% | BT-549 breast 70% | MDA-MB-435 melanoma 68.6% | SW-620 colon 69.6% | MCF7 breast 44% | HCT-116 colon 34.9% | HCC-2998 colon 81.4% | KM12 colon 72.4%

NC(N)=Nc1ccc(Oc2cccc(NC(N)=Nc3ccc(Br)cc3)c2)cn1
inactive: T-47D breast 37.8% | BT-549 breast 99.2% | MDA-MB-435 melanoma 72.7% | SW-620 colon 76% | MCF7 breast 10.8% | HCT-116 colon 69.2% | HCC-2998 colon 79.3% | KM12 colon 66.5%

Cn1cc(-c2nc(N)nnc2-c2c[nH]c3ccc(Br)cc23)c2cc(Br)ccc21
inactive: T-47D breast 32.2% | BT-549 breast 48.8% | MDA-MB-435 melanoma 11.6% | SW-620 colon 29.2% | MCF7 breast 30.6% | HCT-116 colon 17.6% | HCC-2998 colon 81.9% | KM12 colon 27.6%

COc1ccc(S(=O)(=O)NCCCNc2nccc(-c3[nH]c(-c4ccccc4)nc3-c3ccc(Cl)c(O)c3)n2)cc1
inactive: T-47D breast 54.4% | BT-549 breast 88.3% | MDA-MB-435 melanoma 36.9% | SW-620 colon 107% | MCF7 breast 73.2% | HCT-116 colon 57.8% | HCC-2998 colon 112% | KM12 colon 77.6%

CCc1cccc2c3c(sc12)C(c1ccc(OC)cc1)C(C#N)=C(/N=C/c1ccc(Cl)cc1)O3 (stereo not given)
active: MDA-MB-435 melanoma -47.2%
inactive: T-47D breast 12.9% | BT-549 breast 29.8% | SW-620 colon 39.4% | MCF7 breast 19.3% | HCT-116 colon 13% | HCC-2998 colon 20% | KM12 colon 22.7%

Cn1cc(CNc2nc3ccc(OC/C(=C/F)CN)cc3o2)ccc1=O
inactive: T-47D breast 105% | BT-549 breast 99.8% | MDA-MB-435 melanoma 104% | SW-620 colon 107% | MCF7 breast 91.7% | HCT-116 colon 103% | HCC-2998 colon 99% | KM12 colon 105%

Reference: PubChem BioAssay (NCI)
